We go through 90 molecules from PubChem BioAssay AID449762 (Southern Research Specialized Biocontainment Screening …, 2010).

About 1,900 (0.58%) of roughly 330,000 compounds were called active. Inconclusive results (about 4%) are left out. Only a sample is shown. Results with a measured potency or affinity are listed apart. Values without a mark were called inactive. Rule as the data show it: inconclusive = inhibition above about 70% without an active follow-up result; inactive = below that.

A short description of this assay: M. tuberculosis growth inhibition, HTS (AID 449762).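 Also: bacterial growth assessed after seven days of incubation.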 As to conditions: M. tuberculosis H37Rv growth inhibition, 7H9 media; at 25 µM; hits give high values.
For the molecule `COc1ccc2oc(C(=O)OCC(=O)Nc3cc(S(=O)(=O)N4CCOCC4)ccc3OC)c(C)c2c1`, the inhibition was 0.56%.

Take `COc1ccccc1C(=O)NNC(=O)C(=O)NC(C)C`: the inhibition was 61.6%.

As to `Cc1ccc2nc(SCc3nc4c(cnn4-c4ccccc4)c(=O)[nH]3)[nH]c2c1`, the inhibition is 0.73%.

Consider `Cc1ccc(-c2nc3ccccc3s2)cc1NC(=S)NC(=O)/C=C/c1ccco1`, for which the inhibition was -2.81%.

On to `Cc1ccc(-c2nc3ccccc3o2)cc1NC(=S)NC(=O)/C=C/c1ccco1`, for which the inhibition was -10.3%.

On to `CCOC(=O)[C@H]1[C@H]2COc3ccccc3[C@@H]2N2C(=O)c3cc(F)c(F)cc3NC(=O)[C@@]12C`, for which the inhibition was -2.93%.

Take `CC(C)NS(=O)(=O)c1ccc(OCC(=O)NCC2CCCO2)c(Cl)c1` (stereo not given): the inhibition is -3.59%.

Consider `COc1ccc(NC(=O)c2c(Cl)nc3ccccn23)cc1`, for which the inhibition was 9.69%.

For `CC(C)(C)c1ccc(C(=O)OCCNC(=O)c2c(Cl)nc3ccccn23)cc1`, the inhibition is -5.57%.

Consider `CSc1ccccc1C(=O)N1CCN(c2cccc(Cl)c2)CC1`, for which the inhibition was -1.96%.

`O=S1(=O)CCC(n2ncc3c2/C(=C/c2ccccc2)CC3)C1` (stereo not given): the inhibition was 4.34%.

Regarding `Cn1c(CNC(=O)c2ccco2)nnc1SCC(=O)c1ccc(F)cc1`, the inhibition was -2.19%.

As for `O=C(Nc1ccccc1)C1=C[C@H](C2CCCCC2)C[C@H](OCc2ccc(CO)cc2)O1`, the inhibition is 8.7%.

Regarding `O=C(Nc1ccccc1)C1=C[C@@H](C2CC2)C[C@@H](OCc2ccc(CO)cc2)O1`, the inhibition was 5.14%.

In the case of `O=C(c1cc(-c2ccncc2)nc2ccccc12)N1CCN(Cc2ccccc2)CC1`, the inhibition was -9.48%.

Take `Cc1ccccc1CN1CCN(C(=O)c2cc(-c3ccncc3)nc3ccccc23)CC1`: the inhibition was 12.1%.

Consider `C[C@H]1CC[C@]2(O[C@H](CCO)C[C@H](O)[C@H]2O)O1`, for which the inhibition is 3.36%.

`O=C(Nc1cc(F)ccc1F)C1CCCO1` (stereo not given): the inhibition is -6.27%.

Turning to `Cc1ccc(C(=O)Nc2ccc([N+](=O)[O-])cn2)o1`, the inhibition was -6.44%.

For `C=CCc1c(C)nc(SC)nc1Nc1ccc(C)cc1`, the inhibition is 56%.

With `C=CCc1c(C)nc(SC)nc1Nc1ccc(C(=O)O)cc1`, the inhibition is -7.64%.

For `Cc1cccc(C(=O)NCc2nnc(SCC(=O)N3CCN(c4ccccc4)CC3)n2C)c1`, the inhibition was 0.25%.

Regarding `CSc1ncc(C(=O)Nc2ccccc2C)c(C)n1`, the inhibition is 58.1%.

As to `CSc1ncc(C(=O)Nc2ccccc2Cl)c(C)n1`, the inhibition is 6.57%.

With `Cc1ccc(NC(=O)COC(=O)CCn2c(C)csc2=O)cc1S(=O)(=O)N1CCOCC1`, the inhibition is -2.47%.

Consider `O=C(O)c1ccc(Nc2ncc([N+](=O)[O-])cc2[N+](=O)[O-])cc1`, for which the inhibition was 3.64%.

For the molecule `O=[N+]([O-])c1ccc(Nc2ccc(Cl)cc2)nc1`, the inhibition is 25.4%.

Consider `O=C(COC(=O)c1ccccc1Br)Nc1ccc2[nH]c(=O)[nH]c2c1`, for which the inhibition was -0.67%.

`CS(=O)(=O)c1ccccc1-c1nnc(NC(=O)C2=COCCO2)o1`: the inhibition was 0.09%.

Regarding `Cc1ccc(C)c(-c2csc(NC(=O)C3=COCCO3)n2)c1`, the inhibition is 65%.

Turning to `Cc1c(NS(=O)(=O)c2cccc(C(=O)OCC(=O)N(C)C3CCCCC3)c2)c(=O)n(-c2ccccc2)n1C`, the inhibition is -13.2%.

`NC(=S)NCc1cccnc1`: the inhibition was -5.18%.

Regarding `CCOc1ccc(C(=O)NC(=S)NCc2cccnc2)cc1`, the inhibition was -0.27%.

`CCCOc1ccc(C(=O)NCc2cccnc2)cc1`: the inhibition was 1.16%.

As for `S=C(NCc1cccnc1)NCc1cccnc1`, the inhibition was -1.16%.

As for `C[C@H](CO)N1C[C@H](C)[C@@H](CN(C)S(=O)(=O)c2cn(C)cn2)Oc2ccc(NC(=O)Nc3ccc4c(c3)OCO4)cc2C1=O`, the inhibition is 3.14%.

For `COc1cccc(C2=NN(C(=O)c3ccc(C)o3)C(O)(C(F)(F)F)C2)c1` (stereo not given), the inhibition is 3.82%.

On to `Cc1coc2cc3oc(=O)c(CCC(=O)NCCCN4CCCC4=O)c(C)c3cc12`, for which the inhibition was -8.05%.

As to `CN(C(=S)Nc1ccc(F)cc1)C1(c2ccccc2Cl)CCCCC1=O` (stereo not given), the inhibition was -2.19%.

`O=C(O)COc1ccccc1/C=N/NC(=O)C(O)c1ccccc1` (stereo not given): the inhibition was -3.84%.

As to `c1ccc2c(-c3csc(-c4ccncc4)n3)c[nH]c2c1`, the inhibition is 2.11%.

On to `Brc1ccc(-c2csc(-c3c[nH]c4ccccc34)n2)cc1`, for which the inhibition is 20.1%.

For `CCCC(C)NC(=O)COC(=O)c1ccc(Cl)c(S(N)(=O)=O)c1` (stereo not given), the inhibition is -0.98%.

For the molecule `N#CCOC(=O)c1c2c(nc3ccccc13)CCC2`, the inhibition was 1.84%.

Take `C=CCN(CC=C)C(=S)NC(=O)/C=C/c1ccccc1`: the inhibition was -2.7%.

Consider `CN(Cc1ccccc1)C(=S)NC(=O)c1ccc(-c2ccccc2)cc1`, for which the inhibition is 26.7%.

As for `O=C(/C=C/c1ccc(OC2CSC2)cc1)c1ccc(Cl)cc1`, the inhibition is 11.9%.

Consider `COc1cccc(-c2nn(C)c3sc(C(=O)Nc4ccc5c(c4)OCCO5)cc23)c1`, for which the inhibition was 3.01%.

For the molecule `COCCNC(=O)c1cc2c(-c3ccccc3F)nn(C)c2s1`, the inhibition was 12.7%.

For `COc1ccc(C2/C(=C(/O)c3ccc(F)cc3)C(=O)C(=O)N2CCCN2CCOCC2)cc1OC` (stereo not given), the inhibition is -2.8%.

For the molecule `Cc1nc2c(=O)oc3ccccc3c2n1-c1ccccc1`, the inhibition is -4.41%.

Regarding `Cn1c(C(F)(F)F)nc2c(=O)oc3ccccc3c21`, the inhibition was 66.9%.

Take `COc1cc(Cl)ccc1NC(=S)N(CCCN1CCOCC1)Cc1cn(C)c2ccccc12`: the inhibition was -4.57%.

Regarding `O=C(Nc1ccc(Oc2ccc3c(c2)C(=O)N(c2ccc(O)cc2)C3=O)cc1)c1cccs1`, the inhibition is 2.92%.

As to `COCCNc1nc(-c2cc(C(=O)Nc3ccccc3)on2)cc(C(C)C)n1`, the inhibition is 14.4%.

As for `CCCNc1nc(C)cc(-c2cc(C(=O)Nc3ccccc3)on2)n1`, the inhibition was 28.1%.

For `COC(=O)C1CCCCN1C(=O)CCc1nnc(CCc2c[nH]c3ccccc23)o1` (stereo not given), the inhibition is 0.08%.

`CCCCNC(=O)c1ccc(N2CCC3(CC2)OCCO3)c([N+](=O)[O-])c1`: the inhibition was -3.04%.

As for `COCCNC(=O)c1ccc(N2CCC3(CC2)OCCO3)c([N+](=O)[O-])c1`, the inhibition was -3.57%.

Take `N#C[C@@H]1[C@@H]2C(=O)N(c3ccc4c(c3)OCCO4)C(=O)[C@@H]2C2c3ccccc3C=CN21` (stereo not given in full): the inhibition was -6.97%.

As for `CCn1c(SCC(=O)Nc2cc(C(C)(C)C)nn2-c2ccccc2)nnc1-c1cccs1`, the inhibition was -2.18%.

In the case of `COc1cccc(N2CCN(C(=O)CCCCCNc3nc(=S)[nH]c4ccccc34)CC2)c1`, the inhibition is 13.8%.

For the molecule `O=C(C1CCC(CNc2nc(=S)[nH]c3ccccc23)CC1)N1CCN(c2ccccn2)CC1` (stereo not given), the inhibition was 6.46%.

`CCOC(=O)c1ccc(-c2c(-c3ccccc3OC)sc3cc4c(cc23)OCO4)cc1F`: the inhibition is 6.83%.

In the case of `O=C(Cc1c(F)cccc1Cl)Nc1ccc(S(=O)(=O)N2CCOCC2)cc1`, the inhibition is -7.05%.

With `CCOC(=O)N1CCN(C(=O)CNC(=O)c2nn(-c3ccc(OC)c(Cl)c3)c(=O)c3ccccc23)CC1`, the inhibition is 7.01%.

Take `CCOC(=O)CNC(=O)CNC(=O)c1nn(-c2ccc(OC)c(OC)c2)c(=O)c2ccccc12`: the inhibition is 23.4%.

Consider `O=C(c1ccccc1N(Cc1ccccc1)S(=O)(=O)c1ccccc1)N1CCOCC1`, for which the inhibition was -3.28%.

`Cn1c(=O)n(C)c2cc(NC(=O)COc3ccc(F)cc3)ccc21`: the inhibition was -1.78%.

Regarding `O=C1CCN(CCc2ccccc2)CCN1[C@H](CSc1ccccc1)c1ccccc1`, the inhibition was 21.9%.

In the case of `c1ccc2c(c1)ncn2-c1ncnc2sc3c(c12)CCCC3`, the inhibition is 7.95%.

`CC(O)CNc1nc2sc3c(c2c(=O)n1CCc1ccccc1)CCCCC3` (stereo not given): the inhibition was -3.46%.

As to `O=C(COc1ccccc1Cl)Nc1ccc2c(c1)C(=O)NC2=O`, the inhibition was -3.92%.

Take `CCOC(=O)COc1ccc2c(c1)C(=O)CC(C)(C)O2`: the inhibition is 54.7%.

For the molecule `CC1(C)CC(=O)c2cc(OCC(=O)NCc3cccnc3)ccc2O1`, the inhibition is -4.88%.

In the case of `COc1ccc2c(c1OC)C(=O)N1C2SC(C)(C)[C@H]1C(=O)NC(C)C` (stereo not given in full), the inhibition is -6.91%.

`COc1ccc(-c2cc3nc[nH]c(=O)c3s2)cc1`: the inhibition was 65.4%.

Consider `COc1ccc(-c2cc3nc(C)n(N)c(=O)c3s2)cc1`, for which the inhibition is -2.06%.

Turning to `COc1ccc(CC(=O)Nc2nc(C)cs2)cc1OC`, the inhibition is 0.84%.

For the molecule `O=C(C1CCC(=O)N(C2CCCCCC2)C1)N1CCN(c2ccccc2Cl)CC1` (stereo not given), the inhibition was 1.52%.

In the case of `Cc1ccccc1N1CCN(C(=O)C2CCC(=O)N(C3CCCC3)C2)CC1` (stereo not given), the inhibition is 2.89%.

For `CN(C)S(=O)(=O)c1ccc(C(=O)/C=C/c2cccnc2)cc1`, the inhibition was 18.5%.

Turning to `Cc1ccc(OCCCN2C(=O)C(=O)c3cccc(C)c32)cc1`, the inhibition was 9.09%.

Turning to `Cc1cccc2c1N(CCOc1ccc(C(C)(C)C)cc1)C(=O)C2=O`, the inhibition was 4.9%.

`COc1ccc(N2CCN(C(=O)CCc3nnc4ccc(N5CCOCC5)nn34)CC2)cc1`: the inhibition was -1.82%.

For the molecule `COc1cc(N)c(Cl)cc1C(=O)NC1CN2CCC1CC2` (stereo not given), the inhibition is 4.28%.

`CCOc1cc(N)c(Cl)cc1C(=O)NCC1CN(Cc2ccc(F)cc2)CCO1` (stereo not given): the inhibition is -1.66%.

Consider `COc1ccc(S(=O)(=O)N2CCOC2CNC(=O)C(=O)NCc2ccco2)cc1` (stereo not given), for which the inhibition was 0.26%.

Take `CCC(C)Nc1nc(Cl)nc(NCCOc2ccccc2)n1` (stereo not given): the inhibition is 5.37%.

As for `O=C(CCC(=O)N(CC(=O)NC1CCCCC1)CC1CCCO1)Nc1nccs1` (stereo not given), the inhibition was -1.08%.

For orientation: inhibition means the drop in the measured response relative to a control, in per cent.
